# “And” between values parts separate entries of the source, which are not always exact repeats. Identical values can stand only once. Records with an inconclusive call do not appear. Entries that show only a call come without a potency. The source made the active and inactive calls. Unless noted, the call rests on the fitted dose curve; in most records, active means well fitted curve in the direction sought with a large enough effect; inconclusive means small, poorly fitted or top-dose-only effect, or another doubt; inactive means no such curve, though single readings can be large; an effect the other way counts as inactive or inconclusive.
# What was measured:
# [1] = target: alpha-glucosidase (Oryza sativa, rice) (UniProt Q653V4); experiment: Counterscreen for Glucocerebrosidase Inhibitors: qHTS Assay for Rice alpha-Glucosidase at pH 5.0 (AID 997); settings: rice alpha-glucosidase enzyme activity; series mostly up to 76.9 µM
# Method in brief: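 Endpoint fluorogenic assay at pH 5.0: compounds (0.7 nM to 77 uM) titrated against 4 nM rice enzyme and 400 uM 4-MU-alpha-glucoside for 20 min at room temperature; NaOH/glycine stop, read ex 365/em 440 nm, Hill-fitted AC50.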
# [2] = Validation of Assay for Modulators of Lamin A Splicing (AID 1459; active means well fitted curve in the direction sought with a large enough effect in the signal ratio; the % refers to the signal ratio;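 further: cells exposed to compound for two days before reading; ratio rise marks activators and ratio drop marks inhibitors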); settings: Lamin A splicing dual RFP/GFP fluorescence reporter; series mostly up to 9.22 µM
# Method in brief: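 Readout: ratio of GFP (500-530 nm) to RFP (575-640 nm) total object intensity by 488 nm laser-scanning cytometry after 48 hrs. Cells were HeLa S3 clones carrying lamin A-EGFP minigene plus DsRed2 viability reporter; vehicle 0.5% DMSO final.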
# [3] = qHTS Assay for Lipid Storage Modulators (AID 1519; calls by dose curve); settings: Drosophila S3 cells, BODIPY lipid droplet/cell ratio, laser cytometry, cells loaded with oleic acid; for activity change, negative = inhibition: at 57.5 µM (top of the series)
# Method in brief: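 Cells seeded at 5,000 per well were treated with compounds over a concentration series and loaded with oleic acid (400 uM, as added). Lipid droplet fluorescence (488 nm excitation, 500-530 nm channel) was read by laser-scanning cytometry and normalized to 20 uM Triacsin C.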
# [4] = Counterscreen for APE1 Inhibitors: Fluorescent Dye Displacement Validation Assay (AID 1707); settings: fluorescent dye displacement from DNA; series mostly up to 57.1 µM
# Method in brief: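 Counterscreen flags promiscuous DNA binders: compounds displacing ThO from duplex DNA (abasic THF site, 50 nM) reduce 540 nm emission (480 nm excitation). ThO 250 nM final; Tris-HCl pH 7.5 with NaCl, MgCl2 and Tween-20.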
# [5] = target: Endonuclease 4 (Escherichia coli (strain K12)) (UniProt P0A6C1); experiment: Counterscreen for APE1 Inhibitors: qHTS Validation Assay for Inhibitors of Endonuclease IV (AID 1708); further: potency means the concentration at half of the fitted maximal effect; settings: E. coli endonuclease IV, DNA cleavage fluorescence; series mostly up to 57.1 µM
# Method in brief: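 Conditions: 2 nM enzyme, 50 nM TAMRA/BHQ-2 substrate, pH 7.5 Tris buffer with 2 mM MgCl2, RT. Compound preincubation 15 min; readout three fluorescence reads 60 s apart, third-minus-first.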
# [6] = qHTS for differential inhibitors of proliferation of Plasmodium falciparum line 7G8 (AID 1815); settings: Plasmodium falciparum 7G8 proliferation inhibition; series mostly up to 28.7 µM;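 further: parasite growth measured after three days of incubation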; further: potency means the concentration at half of the fitted maximal effect
# [7] = qHTS for differential inhibitors of proliferation of Plasmodium falciparum line GB4 (AID 1816); settings: Potency: Plasmodium falciparum GB4 proliferation inhibition; series mostly up to 28.7 µM;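 further: parasite growth measured after 72 h incubation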; further: potency means the concentration at half of the fitted maximal effect
# [8] = qHTS for differential inhibitors of proliferation of Plasmodium falciparum line 3D7 (AID 1876); further: potency means the concentration at half of the fitted maximal effect; settings: P. falciparum 3D7 proliferation inhibition; series mostly up to 28.7 µM
# [9] = target: DNA repair nuclease/redox regulator APEX1 (Homo sapiens) (UniProt P27695); experiment: qHTS Validation Assay for Inhibitors of the Human Apurinic/apyrimidinic Endonuclease 1 (APE1) (AID 1705;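 further: TAMRA fluorescence gain over two minutes as APE1 cuts a quenched THF abasic duplex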); settings: purified APE1 endonuclease activity, fluorescence, titration; series mostly up to 57.1 µM
# Sequence of DNA repair nuclease/redox regulator APEX1 (Homo sapiens) (P27695 whole entry, looked up): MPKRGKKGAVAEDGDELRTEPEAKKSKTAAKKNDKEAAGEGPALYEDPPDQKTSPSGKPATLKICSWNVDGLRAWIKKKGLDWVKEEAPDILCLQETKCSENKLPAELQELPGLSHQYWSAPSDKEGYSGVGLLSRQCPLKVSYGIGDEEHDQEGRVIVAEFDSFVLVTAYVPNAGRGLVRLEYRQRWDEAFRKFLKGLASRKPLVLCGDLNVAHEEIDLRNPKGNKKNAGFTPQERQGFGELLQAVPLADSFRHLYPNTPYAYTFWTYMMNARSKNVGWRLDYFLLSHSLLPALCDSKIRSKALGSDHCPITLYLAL
# Method in brief: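 Read-out: TAMRA fluorescence (525 nm ex, 598 nm em) from cleavage of a quenched THF abasic-site duplex, 50 nM final; activity taken as intensity change between third and first of three reads 60 s apart.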
# [10] = Cell Viability - LYMP1-002 - Assay at 40 hr (AID 994); settings: LYMP1-002 lymphoblastoid cell viability; series mostly up to 92.2 µM; further: nearly all actives have a fitted effect of over 60% in size
# Method in brief: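 Cells are plated at 2500 per well and rested 5 hr at 37 C. Compounds are added and incubated 40 hr at 37 C. CellTiter-Glo reagent is added for 30 min at room temperature before luminescence is read.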
# [11] = measured here: cell count channel max response
# [12] = measured here: lipid channel max response
SMILES,outcome [1],outcome [2],"activity change, negative = inhibition [3]","max response [3, 11]","max response [3, 12]",Potency [4],Potency [5],Potency [6],Potency [7],Potency [8],Potency [9],outcome [10]
CC(C)Cn1c(=O)n(C)c(=O)c2[nH]cnc21,inactive,inactive,2.93% (inactive),8.14%,8.87%,inactive,inactive,inactive,inactive,inactive,,
NC(Cc1cccc(-c2ccccc2CP(=O)(O)O)c1)C(=O)O (centres undefined),,inactive,1.29% (inactive),44.3%,44.8%,inactive,,inactive,inactive,inactive,,
Cn1cc(C(F)(F)F)nc1-c1ccc(OCC(O)CNCCOc2ccc(O)c(C(N)=O)c2)cc1 (centres undefined),,inactive,,,,inactive,inactive,12.6 µM (active),12.6 µM (active),2.82 µM (active),inactive,
CC1CCN=C(N)S1 (centres undefined),,inactive,,,,inactive,inactive,inactive,,,inactive,
O=C(O)C1=CC(=C(c2ccc(O)c(C(=O)O)c2)c2ccc(O)c(C(=O)O)c2)C=CC1=O,inactive,inactive,3.23% (inactive) and 0.986% (inactive),16.1% and 56.8%,22% and 58.3%,,0.708 µM (active),,,,,
O=C(O)C1CN(CCCP(=O)(O)O)CCN1 (centres undefined),,inactive,,,,inactive,inactive,inactive,inactive,inactive,inactive,
N[C@@H](Cc1ccc(F)cc1)C(=O)O,,inactive,,,,inactive,inactive,12.6 µM (active),14.1 µM (active),11.2 µM (active),inactive,
CC(C)C[C@H](NC(=O)[C@H](O)[C@H](N)Cc1ccccc1)C(=O)O,,inactive,,,,inactive,inactive,inactive,inactive,inactive,inactive,
CC(N)=O,inactive,inactive,-0.907% (inactive),-17.4%,-17.3%,inactive,inactive,inactive,inactive,inactive,,
N=C(N)SCCN,inactive,inactive,1.32% (inactive) and 3.68% (inactive),9.1% and -2.48%,12% and 0.318%,inactive,inactive,,,,,
c1ccc(CN2CCC3(CCCc4ccccc43)CC2)cc1,inactive,inactive,-2.7% (inactive),-38%,-39.4%,inactive,inactive,5.01 µM (active),5.62 µM (active),10 µM (active),,
CSC(N)=NCCC[C@H](N)C(=O)O,,inactive,-0.616% (inactive),39.8%,26.3%,,,inactive,inactive,inactive,,
NCCCNCCCCNCCCN,inactive,inactive,1.21% (inactive),9.8%,13.5%,inactive,,inactive,inactive,inactive,,
NOCC(=O)O,inactive,inactive,2.14% (inactive),-5.32%,0.0357%,,inactive,,inactive,,,
COC(=O)C1=C(C)NC(C)=C([N+](=O)[O-])C1c1ccccc1C(F)(F)F (centres undefined),,inactive,,,,inactive,inactive,,,,inactive,
NCCCCN=C(N)N,inactive,inactive,6.41% (inactive),4.55%,23.5%,inactive,inactive,inactive,inactive,inactive,,

SMILES,outcome [1],outcome [2],"activity change, negative = inhibition [3]","max response [3, 11]","max response [3, 12]",Potency [4],Potency [5],Potency [6],Potency [7],Potency [8],Potency [9],outcome [10]
CC[N+](CC)(CC)CC(=O)Nc1c(C)cccc1C,inactive,inactive,4.67% (inactive),-3.7%,2.48%,inactive,inactive,inactive,inactive,inactive,,
CCCCCCCCCCCCCCC[C@H](O)[C@H](N)CO,inactive,inactive,-9.53% (inactive),-83.5%,-95.1%,,31.6 µM (active),,,inactive,,
COC(=O)C(N)Cc1ccc(Cl)cc1 (centres undefined),,inactive,,,,inactive,inactive,inactive,inactive,inactive,inactive,
Oc1cc2c(cc1O)C(c1ccccc1)CNCC2 (centres undefined),,inactive,,,,inactive,inactive,,,,inactive,
CC1CCN(CC[C@H]2CCCN2S(=O)(=O)c2cccc(O)c2)CC1,,inactive,5.39% (inactive) and 1.08% (inactive),7.6% and -15.4%,15.3% and -11.1%,inactive,inactive,,12.6 µM (active),,,
NC/C=C\C(=O)O,inactive,inactive,4.68% (inactive) and 0.384% (inactive),-7.52% and 26.3%,-6.79% and 26.6%,,inactive,inactive,inactive,inactive,,
CC(C)C[C@H](NC(=O)C1OC1C(=O)O)C(=O)NCCCCN=C(N)N (some centres undefined),,inactive,,,,inactive,inactive,4.47 µM (active),3.16 µM (active),2.51 µM (active),inactive,
Cc1nc2c(OCc3ccccc3)cccn2c1CC#N,inactive,inactive,,,,inactive,inactive,inactive,inactive,inactive,inactive,
CC(N)(C(=O)O)c1ccc(C(=O)O)cc1 (centres undefined),,inactive,,,,inactive,,inactive,inactive,inactive,inactive,
CC(=O)C(C)=O,inactive,inactive,,,,inactive,,inactive,inactive,inactive,inactive,inactive
O=c1[nH]c2cc(Cl)ccc2c(O)c1-c1ccc(Oc2ccccc2)cc1,inactive,inactive,,,,inactive,inactive,inactive,,inactive,inactive,
CCCCCCCCCC(=O)NC(CN1CCOCC1)[C@H](O)c1ccccc1 (some centres undefined),,inactive,,,,inactive,inactive,1.26 µM (active),2 µM (active),6.31 µM (active),inactive,
CSC(=N)N,inactive,inactive,,,,inactive,inactive,inactive,inactive,inactive,inactive,
NCC(O)(CS(=O)(=O)O)c1ccc(Cl)cc1 (centres undefined),,inactive,,,,inactive,inactive,inactive,inactive,inactive,inactive,
CCCN(CCc1ccccc1)C1CCc2c(O)cccc2C1 (centres undefined),,inactive,,,,inactive,,1.12 µM (active),0.891 µM (active),3.16 µM (active),inactive,

# Reference: PubChem BioAssay (NCATS)
